# Assay results reported in PubChem BioAssay (NCI).
# Compounds without any hit were thinned out: in the full panel of roughly 83,000, 20% have a hit.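 Method: cells in 96-well plates; compound added at one concentration; 48 h incubation; percent growth measured; values under 10 scored active.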 Values without a mark were called inactive. Activity calls are given as the source filed them.
# Test system: HL-60(TB) leukemia
# Assay: NCI-60 one-dose screen, 48 h (100 = growth as untreated, 0 = no growth, -100 = all killed)
# Details: 10 µM unless noted
row,SMILES,growth
1,COc1ccc(/C=N/NC(=O)c2cccc3cc[nH]c23)cc1O,10.1%
2,CN(C)c1ccc(N=Cc2ccc(N3CCOCC3)cc2)cc1,16.6%
3,COC(=O)[C@]12CC[C@@H](C)[C@H](C)[C@@H]1C1=CC[C@@H]3[C@@]4(C)C[C@@H](O)[C@H](O)[C@@](C)(CO)C4=CC[C@@]3(C)[C@]1(C)CC2,-28% (active)
4,Cc1cc2ccccc2cn1,91.6%
5,CC(C)CCN(CCCNc1c2c(nc3cc(Cl)ccc13)CCCC2)CCC(C)C,70.4%
6,COc1cc(C(=O)n2nc(N3CCOCC3)c3cc(-n4cccc4)ccc32)cc(OC)c1OC,61.6%
7,O=C(O)CSc1ccc(NCc2oc(CO)cc(=O)c2O)cc1,69.3%
8,CCC(C)(C)C1CCC(O)CC1 (stereo not given),83.8%
9,c1ccc(CO[C@H]2CO[C@H]3[C@@H]2OC[C@@H]3Oc2ccc(Nc3ncnc4ccsc34)cc2)cc1,75.7%
10,C#CCN1C(=O)/C(=c2\sc3n(c2=O)C2C(NN=3)N(CC)C(=O)N2CC)c2ccccc21 (stereo not given),-29.4% (active)
11,CCOc1ccccc1C(=O)/C=C/c1cc2ccccc2[nH]c1=O,-7.94% (active)
12,COc1ccc(C(=S)N2CCN(c3ccccc3Cl)CC2)cc1OC,118%
13,C[C@@H](c1ccc2c(c1)[nH]c1ccc(Cl)cc12)c1nc2ccc(Cl)cc2[nH]1,0.0537% (active)
14,COc1cc(/C=C/C(=O)c2ccc(NC(=O)CSc3nnc(-c4cc(-c5ccccc5)nc5ccccc45)n3-c3ccccc3)cc2)cc(OC)c1OC,84.9%
15,N#Cc1c(-c2ccccc2)cc(-c2ccccc2)n(CCCCCCC(=O)O)c1=O,105%
16,O=C1/C(=C\c2ccccc2)CN(C(=O)c2ccccc2)C/C1=C\c1ccccc1,29.6%
17,COc1cc(NCCCN(CC(C)C)C2CCCC2)c2ncccc2c1,22.5%
18,CC1=C(Cl)C(=O)c2cc(C)ccc2C1=O,117%
19,CC(Sc1nc2ccccc2c(=O)n1CCc1ccc(S(N)(=O)=O)cc1)C(=O)Nc1ccc(Cl)cc1 (stereo not given),86.2%
20,CCCCCn1c(=N)n(CC(O)COc2cccc(C)c2)c2ccccc21 (stereo not given),2.51% (active)

row,SMILES,growth
1,COc1cc2nc(N3CCCC3)nc(NCc3ccccc3)c2cc1OC,-47.8% (active)
2,c1ccc(-c2nc([P+](c3ccccc3)(c3ccccc3)c3ccccc3)c(N3CCOCC3)o2)cc1,-12% (active)
3,Cc1ccc(OCC(=O)Nc2ccc(Oc3ccccc3)cc2)c([N+](=O)[O-])n1,69%
4,Cc1cc(=O)[nH]c(NN=C2CCCC2)n1,94.6%
5,COc1ccccc1Nc1nc(-c2cc3cccc(C(F)(F)F)c3oc2=O)cs1,-5.62% (active)
6,CCN(CC)c1ccc(/C=N/NC(=O)c2ccc(Nc3ccnc(C(F)(F)F)c3)cc2)c(O)c1,53.2%
7,CC(C)C(C#N)(C(C)C)C(C)C,109%
8,O=c1oc2c(cc1-c1ccc([N+](=O)[O-])cc1)C(O)Oc1ccccc1-2 (stereo not given),71.9%
9,Cc1cc(NCCCCNc2ccnc3cc(Cl)ccc23)nc(Nc2ccc(C(=O)N3CCCCC3)cc2)n1,-59.3% (active)
10,c1cc[c]([Bi]([c]2ccccc2)[c]2ccccc2)cc1,96.6%
11,Cc1ccc(S(=O)(=O)N2CCCN(c3nc(-c4ccccc4)nc4nc(-c5ccccc5)oc34)CC2)cc1,110%
12,Cc1cccc(C[C@H](NC(=O)Nc2ccc(Cl)cc2F)C(=O)N[C@@H]2C(=O)N3C[C@H](OC(=O)CCN(C)C)C[C@H]3C(=O)N3CCCC[C@H]3C(=O)N[C@@H](C)C(=O)N3C[C@H](C)C[C@H]3C(=O)O[C@H]2C)c1,16.3%
13,CCN(C(=O)Nc1ccccc1Cl)c1ccccc1,113%
14,COc1ccc(C2CC(c3cc(OC)c(OC)c(OC)c3)=NN2c2ccc(S(N)(=O)=O)cc2)cc1 (stereo not given),2.23% (active)
15,O=C(/C=C(O)/C=C/c1cccc2[nH]ccc12)/C=C/c1cccc2[nH]ccc12,39.4%
16,O=C(CCCOc1ccc(Br)cc1)Nc1ncc(Cc2ccc(F)cc2)s1,34.7%
17,CC(C)c1ccc(/C=N/Nc2nc3ccccc3s2)cc1,98%
18,O=C(C(Br)Br)C(Br)C(Br)c1ccccc1 (stereo not given),88.8%
19,CN(C)c1ccc2cc3c(cc2c1)Oc1ccccc1N3.[Cl][Zn][Cl],-10.4% (active)
20,NC(=O)c1cc(I)ccc1NC(=O)COc1ccccc1,-20.5% (active)
